In PubChem BioAssay AID1159580 (chemical genetic matrix, 2015):
Hit rate of the full screen: of about 5,500 compounds, about 2,000 (36%) were called active. Another 18% or so got no clear call; they are omitted. Rule as the data show it: active = normalized growth mostly below about 0.91 (no sharp cut-off); inconclusive = no clear call, values can overlap the other calls; inactive = mostly above about 0.92. The list shows a part of the results.

Assay: chemical genetic growth profiling, strain panel (AID 1159580);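 also: tested at 20 µM; growth read once vehicle control cultures reached saturation at 30 °C; 1 = growth at the plate median or of vehicle wells; lower values mean less growth of the strain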
Conditions: S. cerevisiae deletion strains, growth OD
[1] = locus YAL013W, strain DEP1, stronger effect = lower value
[2] = locus YBR229C, strain ROT2, stronger effect = lower value
[3] = locus YDL101C, strain DUN1, stronger effect = lower value
[4] = locus YDL134C, strain PPH21, stronger effect = lower value
[5] = locus YDR150W, strain NUM1, stronger effect = lower value
[6] = locus YEL061C, strain CIN8, stronger effect = lower value
[7] = locus YGR078C, strain PAC10, stronger effect = lower value
[8] = locus YHR030C, strain SLT2, stronger effect = lower value
[9] = locus YHR087W, strain rtc3, stronger effect = lower value
[10] = locus YJR043C, strain POL32, stronger effect = lower value
[11] = locus YJR075W, strain HOC1, stronger effect = lower value
[12] = locus YLR039C, strain RIC1, stronger effect = lower value
[13] = locus YLR058C, strain SHM2 (second series), stronger effect = lower value
[14] = locus YLR085C, strain ARP6, stronger effect = lower value
[15] = locus YLR262C, strain YPT6, stronger effect = lower value
[16] = locus YML094W, strain GIM5, stronger effect = lower value
[17] = locus YMR219W, strain ESC1, stronger effect = lower value
[18] = locus YMR263W, strain SAP30, stronger effect = lower value
[19] = locus YNL153C, strain GIM3, stronger effect = lower value
[20] = locus YNL298W, strain CLA4 (second series), stronger effect = lower value
[21] = locus YNL322C, strain KRE1, stronger effect = lower value
[22] = locus YNR030W, strain Alg12, stronger effect = lower value
[23] = locus YPL055C, strain LGE1, stronger effect = lower value
[24] = locus YPL241C, strain CIN2, stronger effect = lower value
[25] = locus YPR135W, strain CTF4, stronger effect = lower value

Measured: normalized growth

O=C(NC(=S)Nc1ccccn1)c1ccccc1
inactive: [1] 0.962 | [2] 0.948 | [3] 0.942 | [4] 0.977 | [5] 0.956 | [7] 0.962 | [9] 1 | [10] 0.955 | [11] 0.988 | [13] 0.976 | [17] 0.964 | [18] 0.993 | [19] 0.933 | [21] 1
active: [6] 0.783 | [8] 0.401 | [12] 0.573 | [14] 0.428 | [15] 0.788 | [16] 0.777 | locus YMR307W, strain GAS1, stronger effect = lower value 0.476 | [20] 0.67 | [22] 0.8 | locus YOL006C, strain TOP1, stronger effect = lower value 0.213 | [23] 0.825 | [24] 0.807 | [25] 0.552

CCC(C(=O)Nc1ccc(C(F)(F)F)cc1)c1ccccc1 (stereo unspecified)
inactive: [1] 0.989 | [2] 0.984 | locus YCL061C, strain MRC1, stronger effect = lower value 0.958 | [3] 0.956 | [4] 0.977 | [5] 0.952 | [6] 1.03 | [7] 0.958 | [8] 0.986 | [9] 0.998 | [10] 0.972 | [11] 0.96 | locus YKL190W, strain CNB1, stronger effect = lower value 0.982 | [12] 0.923 | [13] 0.982 | [14] 0.925 | [15] 0.987 | [16] 0.981 | [17] 0.994 | [18] 0.99 | locus YNL128W, strain TEP1, stronger effect = lower value 0.982 | [19] 0.968 | [20] 0.945 | [21] 0.99 | [22] 0.976 | [23] 1.01 | [24] 0.932 | [25] 0.906

CC(C)c1ccc(NC(=S)NC(=O)c2ccccc2)cc1
inactive: locus YAR019C, strain CDC15, stronger effect = lower value 0.964 | locus YBL105C, strain PKC1, stronger effect = lower value 0.952 | locus YBR135W, strain CKS1, stronger effect = lower value 0.957 | locus YBR136W, strain MEC1, stronger effect = lower value 0.963 | locus YBR160W, strain CDC28, stronger effect = lower value 0.961 | locus YDL017W, strain CDC7, stronger effect = lower value 0.96 | locus YDL028C, strain MPS1, stronger effect = lower value 0.953 | [3] 0.96 | locus YDL108W, strain KIN28, stronger effect = lower value 0.971 | locus YDL132W, strain cdc53, stronger effect = lower value 0.953 | locus YDL214C, strain PRR2, stronger effect = lower value 0.939 | locus YDR052C, strain DBF4, stronger effect = lower value 0.962 | locus YDR054C, strain cdc34, stronger effect = lower value 0.94 | locus YDR226W, strain ADK1, stronger effect = lower value 0.955 | locus YDR477W, strain SNF1, stronger effect = lower value 0.923 | locus YER123W, strain YCK3, stronger effect = lower value 0.959 | locus YER133W, strain GLC7, stronger effect = lower value 0.938 | locus YFL009W, strain cdc4, stronger effect = lower value 0.952 | locus YFL029C, strain CAK1, stronger effect = lower value 0.953 | locus YFR003C, strain YPI1, stronger effect = lower value 0.961 | locus YFR019W, strain FAB1, stronger effect = lower value 0.999 | locus YFR028C, strain CDC14, stronger effect = lower value 0.958 | locus YGR040W, strain KSS1, stronger effect = lower value 0.918 | locus YGR052W, strain FMP48, stronger effect = lower value 1.03 | locus YGR092W, strain DBF2, stronger effect = lower value 0.851 | locus YHR079C, strain IRE1, stronger effect = lower value 0.882 | locus YHR082C, strain KSP1, stronger effect = lower value 0.974 | locus YHR205W, strain SCH9, stronger effect = lower value 0.904 | locus YIL147C, strain SLN1, stronger effect = lower value 0.963 | locus YJL095W, strain BCK1, stronger effect = lower value 0.883 | locus YJL128C, strain PBS2, stronger effect = lower value 0.94 | locus YJL157C, strain FAR1, stronger effect = lower value 0.923 | locus YJR016C, strain ILV3, stronger effect = lower value 0.958 | locus YJR066W, strain TOR1 (second series), stronger effect = lower value 0.906 | locus YJR066W, strain TOR1, stronger effect = lower value 0.891 | locus YKL048C, strain ELM1, stronger effect = lower value 0.968 | locus YKL067W, strain YNK1, stronger effect = lower value 0.953 | locus YKL101W, strain HSL1, stronger effect = lower value 0.957 | locus YKL193C, strain SDS22, stronger effect = lower value 0.954 | locus YKL203C, strain TOR2, stronger effect = lower value 0.96 | locus YLR113W, strain HOG1, stronger effect = lower value 0.919 | locus YLR133W, strain CKI1, stronger effect = lower value 0.941 | locus YLR403W, strain SFP1, stronger effect = lower value 0.879 | locus YML070W, strain DAK1, stronger effect = lower value 0.97 | locus YMR001C, strain CDC5, stronger effect = lower value 0.951 | locus YMR205C, strain PFK2 (second series), stronger effect = lower value 0.956 | locus YMR277W, strain FCP1, stronger effect = lower value 0.962 | locus YNL006W, strain LST8, stronger effect = lower value 0.966 | locus YNL020C, strain ARK1, stronger effect = lower value 0.926 | locus YNL161W, strain CBK1, stronger effect = lower value 0.959 | locus YNL183C, strain NPR1, stronger effect = lower value 0.957 | locus YNL207W, strain RIO2, stronger effect = lower value 0.953 | locus YNL222W, strain SSU72, stronger effect = lower value 0.959 | locus YNL307C, strain MCK1 (second series), stronger effect = lower value 0.91 | locus YOL078W, strain AVO1, stronger effect = lower value 0.956 | locus YOL136C, strain PFK27, stronger effect = lower value 0.959 | locus YOR061W, strain CKA2, stronger effect = lower value 0.904 | locus YOR119C, strain RIO1, stronger effect = lower value 0.921 | locus YOR231W, strain MKK1, stronger effect = lower value 0.911 | locus YOR329C, strain SCD5, stronger effect = lower value 0.956 | locus YPL031C, strain PHO85, stronger effect = lower value 0.898 | locus YPL153C, strain RAD53, stronger effect = lower value 0.921 | locus YPL204W, strain HRR25, stronger effect = lower value 0.933 | locus YPL209C, strain IPL1, stronger effect = lower value 0.954 | locus YPL256C, strain CLN2, stronger effect = lower value 0.92 | locus YPR025C, strain CCL1, stronger effect = lower value 0.955 | locus YPR106W, strain ISR1, stronger effect = lower value 0.958 | locus YPR111W, strain DBF20, stronger effect = lower value 0.964 | strain NNK1, stronger effect = lower value 0.967 | strain TSCII, stronger effect = lower value 0.947
active: [8] 0.797
